VP16 counter: inhibits Gal4-VP16 luciferase reporter, ROR gamma counter-screen. Drosophila S2 Gal4-VP16 UAS-luciferase, luminescence, 20 h. Potency, µM (doses to about 53.6 µM), most hits filed as inhibitors. hit rate 3.5% among 310,000. AID 2546;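 further: Gal4-VP16 expression switched on by copper sulfate through the metallothionein promoter; nearly all actives have a fitted effect of over 50% in size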
MCF10A rereplic: induces DNA re-replication in MCF 10a normal breast cells | MCF 10A DNA re-replication, Hoechst nuclear intensity, 48 h | Potency, µM (top dose mostly 46.1 µM), hits mostly activators | hit rate 2.9% among 350,000; further: nearly all actives have a fitted effect of over 50% in size
RORgamma inh: blocks mouse ROR gamma transcriptional activity | P51450 | Drosophila S2 Gal4-RORgamma UAS-luciferase reporter, 20 h | Potency, µM (doses to about 53.6 µM), hits mostly inhibitors | hit rate 5.4% among 310,000; further: nearly all actives have a fitted effect of over 60% in size
Target sequence (P51450 whole entry, looked up, the tested form may be a part): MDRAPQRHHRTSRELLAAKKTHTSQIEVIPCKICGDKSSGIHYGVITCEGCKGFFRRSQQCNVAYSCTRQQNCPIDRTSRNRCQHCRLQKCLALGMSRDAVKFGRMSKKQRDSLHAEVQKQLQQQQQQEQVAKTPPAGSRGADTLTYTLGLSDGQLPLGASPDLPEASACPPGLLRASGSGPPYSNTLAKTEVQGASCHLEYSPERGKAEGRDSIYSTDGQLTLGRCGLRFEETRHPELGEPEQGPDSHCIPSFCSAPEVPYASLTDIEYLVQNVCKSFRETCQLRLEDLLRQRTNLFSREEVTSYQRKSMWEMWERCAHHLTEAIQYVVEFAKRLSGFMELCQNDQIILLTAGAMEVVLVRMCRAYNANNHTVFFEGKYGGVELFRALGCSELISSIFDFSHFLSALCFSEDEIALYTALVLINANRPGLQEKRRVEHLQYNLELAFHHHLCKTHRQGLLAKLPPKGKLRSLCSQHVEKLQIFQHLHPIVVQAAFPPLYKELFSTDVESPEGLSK
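Using a luciferase readout, inhibitors were identified by reduced reporter activity in Drosophila cells coexpressing a copper-inducible Gal4–ROR gamma fusion and UAS-driven Photinus luciferase, incubated 20 hr after 700 uM copper sulfate.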
SW480 rereplic: induces DNA re-replication in SW480 colon adenocarcinoma cells. SW480 DNA re-replication, Hoechst DNA content imaging, 48 h. hit rate 1.8% among 340,000. AID 624297. Potency, µM (highest dose often 46.1 µM), actives largely listed as activators; further: nearly all actives have a fitted effect of over 55% in size
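DNA re-replication was detected as more nuclei of elevated Hoechst intensity after 48 hr exposure to compound (23 nL pinned per well of 250 cells).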
KB-3-1 cytotox: KB-3-1 parental cell cytotoxicity; KB-3-1 viability, CellTiter-Glo ATP luminescence, 72 h; Potency, µM (titrated, usually from 46.1 µM), hits mostly cytotoxic; hit rate 1.4% among 400,000; AID 1347075; further: nearly all actives have a fitted effect of over 60% in size
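Using CellTiter-Glo luminescence, growth of non-resistant KB-3-1 adenocarcinoma cells is assessed 72 h after pin-tool compound addition at 37 °C. Normalized responses across the concentration series yield fitted curves.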
KB-V1 cytotox: KB-V1 MDR subline cytotoxicity. KB-V1 MDR cells viability, CellTiter-Glo, 72 h. Potency, µM (top dose mostly 46.1 µM), most hits filed as cytotoxic. hit rate 3.4% among 400,000. AID 1347076; further: nearly all actives have a fitted effect of over 60% in size
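Cells of the MDR subline KB-V1 are plated, dosed with compound at multiple concentrations, and incubated 72 h at 37 degrees C; CellTiter-Glo is then added and luminescence read after 10 min.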
Each line names hits and unclear results; the compound was inactive in the other large screens; ! = not active in a repeat. The list is not random: actives were taken first. Their share in the collection is about 10%. The call rests on the fitted dose curve; in most records, active means well fitted curve in the direction sought with a large enough effect; inconclusive means small, poorly fitted or top-dose-only effect, or another doubt; inactive means no such curve, though single readings can be large; an effect the other way counts as inactive or inconclusive.

N#Cc1ccccc1S(=O)(=O)N1CCN(C(=O)CN(Cc2ccco2)Cc2cccs2)CC1	none (no result: VP16 counter, MCF10A rereplic, RORgamma inh, SW480 rereplic)
O=C(CN1C(=O)CSc2ccccc21)Nc1ccc2c(c1)OCCO2	KB-V1 cytotox inconclusive
COC(=O)Cc1ccc(NC(=S)NCc2ccccc2Cl)cc1	VP16 counter inconclusive, RORgamma inh inconclusive, KB-V1 cytotox inconclusive
Cn1c(CSc2nc3ccccc3s2)n[nH]c1=S	RORgamma inh inconclusive
CNc1ccccc(C(=O)/C=C/c2ccccc2OC)c1=O	VP16 counter inconclusive, MCF10A rereplic inconclusive, RORgamma inh inconclusive, SW480 rereplic inconclusive, KB-3-1 cytotox inconclusive, KB-V1 cytotox 14.6µM
Cn1c(SCc2ccccc2)nnc1-c1cccs1	none
Cc1ccc(S(=O)(=O)NC(=O)COc2ccccc2)cc1	none
COc1cc2ncc3c(-c4ccccc4)nn(CC(=O)NC4CCCCC4)c3c2cc1OC	none (no result: VP16 counter, MCF10A rereplic, RORgamma inh, SW480 rereplic)
Nc1cc(Nc2ccccc2)ccn1	none (no result: VP16 counter, RORgamma inh)
CCOC(=O)C1CCN(C(=O)c2sc3nc(-c4ccc(F)cc4)cn3c2C)CC1	KB-V1 cytotox 23µM
c1ccc(CN(Cc2ccccc2)C(c2ccnc3ccccc23)c2nnnn2-c2ccc3c(c2)OCCO3)cc1 (stereo not given)	KB-3-1 cytotox inconclusive, KB-V1 cytotox 18µM (no result: VP16 counter, MCF10A rereplic, RORgamma inh, SW480 rereplic)
Cc1ccc(-n2nc3c(N4CCC(C(=O)NCCc5ccccc5C)CC4)nnc(C)c3c2C)cc1	VP16 counter inconclusive, MCF10A rereplic 23µM, RORgamma inh inconclusive, KB-3-1 cytotox inconclusive, KB-V1 cytotox inconclusive
COCCOC(=O)c1c(C)oc2ccc(NS(=O)(=O)c3ccc(F)cc3)cc12	KB-V1 cytotox 5.2µM
O=C(COC(=O)c1ccc(S(=O)(=O)N2CCCC2)cc1)Nc1cccnc1Cl	none
CC1CCN(CCc2nc3cc(NC(=O)COc4ccc(Cl)cc4)ccc3n2C)CC1	MCF10A rereplic 16µM, SW480 rereplic 18µM, KB-3-1 cytotox inconclusive
COCCCNC(=S)N/N=C/c1ccccc1O	VP16 counter 3.5µM, RORgamma inh 0.56µM, SW480 rereplic inconclusive, KB-3-1 cytotox inconclusive, KB-V1 cytotox inconclusive
CNCCCC12CCC(c3ccccc31)c1ccccc12	VP16 counter inconclusive, MCF10A rereplic inconclusive, RORgamma inh 10µM!, SW480 rereplic inconclusive, KB-3-1 cytotox inconclusive, KB-V1 cytotox inconclusive
CCOC(=O)c1cc(-c2ccccc2)sc1NC(=O)C(C)(C)C	none
CCCSc1nc(-c2ccc(OC)cc2)cc(-c2ccccc2OC)c1C#N	KB-V1 cytotox inconclusive (no result: VP16 counter, MCF10A rereplic, RORgamma inh, SW480 rereplic)
Nc1nn(-c2ccccc2)c(N)c1N=Nc1cccc(F)c1	MCF10A rereplic 3.7µM, SW480 rereplic 5.8µM, KB-3-1 cytotox 5.8µM, KB-V1 cytotox inconclusive
O=C(N/N=C/c1cccs1)c1ccc(-n2cccc2)cc1	VP16 counter 11µM, RORgamma inh 6.3µM
C[C@@H]1CN([C@@H](C)CO)C(=O)c2cccc(NC(=O)c3nc4ccccc4s3)c2O[C@@H]1CN(C)CC1CC1	none (no result: VP16 counter, RORgamma inh)
Cc1cc(C)c(CSc2nnc(C)n3c2cc2occc23)c(C)c1	none (no result: VP16 counter, MCF10A rereplic, RORgamma inh, SW480 rereplic)
O=C(CCCSc1nc2ccccc2[nH]1)Nc1nnc(-c2ccccc2)o1	RORgamma inh 13µM
O=C1NC(CCc2ccccc2)C(=O)N1Cc1ccccc1Cl (stereo not given)	KB-V1 cytotox 16µM
CCOC(=O)CC1(C)NC(=O)c2c(C)sc(C(=O)OCC)c2N1 (stereo not given)	KB-V1 cytotox 16.4µM
CC1CCN(CCOCCOc2ccccc2-c2ccccc2)CC1	MCF10A rereplic inconclusive, KB-V1 cytotox 12µM
CCc1ccc(NC(=O)COCc2cc(-c3ccc(F)cc3)on2)cc1	none (no result: VP16 counter, MCF10A rereplic, RORgamma inh, SW480 rereplic)
CCOC(=O)c1ccc(S(=O)(=O)N2CCN(C)CC2)cc1	MCF10A rereplic 5.2µM
Cc1ccc2oc(C(=O)Nc3ccc(S(=O)(=O)Nc4nc(C)cc(C)n4)cc3)cc(=O)c2c1	none (no result: VP16 counter, MCF10A rereplic, RORgamma inh, SW480 rereplic)
COc1ccc(/C=C/c2nc3ccccc3n2C)cc1	VP16 counter inconclusive, RORgamma inh 2µM, KB-3-1 cytotox 5.2µM, KB-V1 cytotox 4.1µM
COC(=O)c1ccc(CC(=O)c2c(C)cc(O)cc2O)o1	VP16 counter inconclusive, RORgamma inh 11µM
CCC(C)NC(=O)COC(=O)c1csc2c1CCCC2 (stereo not given)	KB-3-1 cytotox 23µM
CCCNC(=O)C1(C)CCN(C(=O)Cc2ccc(OC)c(OC)c2)C1 (stereo not given)	none (no result: VP16 counter, MCF10A rereplic, RORgamma inh, SW480 rereplic)
CC(C)c1ccccc1NC(=S)NC(C)c1ccccc1 (stereo not given)	VP16 counter inconclusive, RORgamma inh inconclusive, SW480 rereplic inconclusive, KB-V1 cytotox inconclusive
CCOC(=O)N1CCC(N(CCN(C)C)C(=S)Nc2cccc(C)c2)CC1	none
Cc1cccc(C)c1-n1nnnc1C(c1cc2ccccc2o1)N1CCN(C/C=C/c2ccccc2)CC1 (stereo not given)	none (no result: VP16 counter, MCF10A rereplic, RORgamma inh, SW480 rereplic)
CCOc1cc(CNc2ccc(O)cc2)ccc1OCc1ccc(Cl)cc1	none (no result: VP16 counter, MCF10A rereplic, RORgamma inh, SW480 rereplic)
CC[C@@H]1C(c2cccc(C)c2)=NN(c2ccc(Br)cc2)[C@H]1C(=O)N1CCOC1=O	none (no result: MCF10A rereplic, SW480 rereplic, KB-3-1 cytotox, KB-V1 cytotox)
O=C(NCc1ccccc1Cl)c1nnc(Cc2cccc(F)c2)o1	none (no result: VP16 counter, MCF10A rereplic, RORgamma inh, SW480 rereplic)
CC(=O)Oc1ccc2c(c1)OC(c1ccccc1)CC21CC(C)(C)NC(=S)N1 (stereo not given)	VP16 counter inconclusive, RORgamma inh 10µM, KB-V1 cytotox inconclusive
COc1ccc(Nc2nc(N)nc(CN3CCOCC3)n2)cc1	none
O=C(NCCc1ccccc1)C(=O)c1c[nH]c2ccccc12	RORgamma inh inconclusive
CCc1n[nH]c(=S)n1/N=C/c1ccc(N(CC)CC)cc1	VP16 counter 6.31µM, RORgamma inh 2.82µM, KB-V1 cytotox inconclusive
Cc1cccc(CNc2ncnc3ccc(-c4ccccc4CN(C)C)cc23)c1	RORgamma inh inconclusive (no result: MCF10A rereplic, SW480 rereplic, KB-3-1 cytotox, KB-V1 cytotox)
COc1ccccc1[C@]1(C)ON(c2ccccc2C(F)(F)F)C1=O	KB-V1 cytotox inconclusive (no result: VP16 counter, RORgamma inh)
O=C(O)c1ccc(C=C(c2nc3ccccc3s2)c2nc3ccccc3s2)cc1	MCF10A rereplic 18µM, KB-3-1 cytotox inconclusive, KB-V1 cytotox inconclusive
CCCC[C@]12Cc3ccccc3C(O1)c1c(c3ccccc3oc1=O)O2	none (no result: MCF10A rereplic, SW480 rereplic, KB-3-1 cytotox, KB-V1 cytotox)
COCCCNC(=S)NNC(=O)c1ccccc1Br	RORgamma inh 2.5µM
Nc1c2c(nc3sc4c(c13)CCCCC4)CCCCC2	MCF10A rereplic inconclusive, RORgamma inh inconclusive, KB-3-1 cytotox inconclusive, KB-V1 cytotox 8.2µM
COc1cccc([C@@H]2Oc3ccc(OC)cc3C(=O)[C@H]2OC(=O)NCCOc2ccccc2)c1	none (no result: MCF10A rereplic, SW480 rereplic, KB-3-1 cytotox, KB-V1 cytotox)
